Source: PubChem BioAssay AID504832 (National Center for Advancing Translational Sciences (NCATS), 2011)
The campaign covered roughly 310,000 compounds. About 18,000 (5.8%) were called active. Another 22% or so got no clear call; they are omitted. The entries come from a sample that favours actives as a whole. A call without a number means that no potency is given here. A number with no mark means an inactive call. The call rests on the fitted dose curve; in most records, active means well fitted inhibition curve with a large enough effect; inconclusive means small, poorly fitted or top-dose-only effect, or another doubt; inactive means no such curve, though single readings can be large or run the other way.

Assay: Primary qHTS for delayed death inhibitors of the malarial parasite plastid, 48 hour incubation
Settings: P. falciparum luciferase growth in erythrocytes; series mostly up to 28.7 µM
Summary of the method: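 Firefly luciferase activity from engineered P. falciparum reports growth; inhibitors lower the luminescent signal. Cultures contained 2% hematocrit erythrocytes at 0.1% final parasitemia.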
Potency means the concentration at half of the fitted maximal effect.

SMILES	Potency	activity change, negative = inhibition
Cc1ccnc(NC(=O)CNC(=O)c2ccccc2)c1	inactive	
Cc1cc(NCc2ccco2)n2c(nc3ccccc32)c1C#N	4.15 µM (active)	
Cc1ccc(S(=O)(=O)NCC(=O)Nc2ccc3c(c2)OCCO3)cc1	inactive	
C/C(=N\NC(=O)c1cc(-c2ccc(O)cc2)nc2ccccc12)c1cccnc1	inactive	
CCOC(=O)c1ccc(NC(=O)c2nc[nH]c2C(=O)NCc2ccccc2)cc1	inactive	
COc1ccc(Nc2nnc(C)c3ccccc23)cc1	inactive	
COc1cccc(CN(C)CC(=O)Nc2sc3c(c2C#N)CCC3)c1	inactive	
Cc1ccc2c(c1)N(CC(=O)N1CCC(C)CC1)C(=O)c1cccnc1O2	inactive	
N#Cc1cccc(NC(=O)CN2CCCCCC2)c1	inactive	
OCC[C@H]1C[C@@H](O)[C@H](O)[C@]2(OCCCc3ccccc32)O1	inactive	
CCOc1cccc(=O)c2c(C)n(CC3CCCO3)c(C)c12 (stereo not drawn)	14.7 µM (active)	
CCCCC1(C(=O)OCC)NC(c2ccc(O)cc2)C2C(=O)N(c3ccccc3)C(=O)C21 (stereo not drawn)	inactive	
Cc1cccc2cc(CN(Cc3cccs3)C(c3nnnn3C3CCCC3)C(C)C)c(=O)[nH]c12 (stereo not drawn)	2.62 µM (active)	
Cc1cccc(Nc2nnc(SCC(=O)c3c(N)n(C4CC4)c(=O)[nH]c3=O)s2)c1C	11.7 µM (active)	
CCCC1(C(=O)OC)NC(c2ccco2)C2C(=O)N(C)C(=O)C21 (stereo not drawn)	inactive	
COc1cc(OC)c(C(=S)N2CCCC2)cc1OC	inactive	
CCN1C(=NCCc2cccnc2)N[C@@H](c2ccccc2)C(C(=O)OC)=C1C	inactive	
CCC(C(=O)NC1CCCC1)N(C(=O)Cn1nnc(-c2ccc(C)o2)n1)c1ccc(OC)c(OC)c1 (stereo not drawn)	10.4 µM (active)	
O=C(Cc1cccs1)Nc1cccc(-c2nc3ccccc3[nH]2)c1	inactive	
COc1ccccc1Oc1ccc(N2CC(C(=O)OCC(=O)c3ccc(F)cc3)CC2=O)cc1 (stereo not drawn)	inactive	
COc1ccc(N(CC(=O)N2CCCCCC2)S(=O)(=O)c2ccccc2)cc1	inactive	
C#CCOCCOCCOCCNc1nc(N2CCN(C(=O)[C@H](CCC(=O)O)n3cc(C(N)CO)nn3)CC2)nc(N2CCN(C(=O)[C@H](Cc3ccc(O)cc3)n3cc(C(N)[C@H](C)CC)nn3)CC2)n1 (stereo partly drawn)	inactive	
COC(=O)c1ccc(CSc2ccccc2C)o1	inactive	
Cc1cccc(NC(=O)c2nc[nH]c2C(=O)NCC(=O)OCc2ccccc2)c1	inactive	
CC(=O)c1ccc(S(=O)(=O)N2CCN(C(=O)/C=C/c3ccc4ccccc4n3)CC2)cc1	11.7 µM (active)	
CCOC(=O)N1CCN(CCC(=O)Nc2cc(OC)ccc2OC)CC1	inactive	

SMILES	Potency	activity change, negative = inhibition
Cc1c(C(=O)N2CCCC2)c(S(=O)(=O)NCC(C)c2ccccc2)c(C)n1C (stereo not drawn)	inactive	
COc1ccc(S(=O)(=O)N2CCCCCC2)cc1C(=O)N(C)Cc1cccc(OC)c1OC	13.1 µM (active)	
COCCNC(=O)c1ccc2nc(Cc3ccc(OC)c(OC)c3)oc2c1	inactive	
COC(=O)C(NC(=O)c1ccc(OC)cc1)(Nc1ncc(S(=O)(=O)c2ccc([N+](=O)[O-])cc2)s1)C(F)(F)F (stereo not drawn)	8.28 µM (active)	
CC(=O)Nc1ccc(Nc2ncnc3c2nnn3Cc2ccccc2Cl)cc1	inactive	
COc1cccc(NC(=O)CSc2nnc(-c3cccnc3)o2)c1	inactive	
CN1CCN(NC(=O)Nc2ccc(Br)cc2)CC1	inactive	
CCOC(=O)c1c(-c2ccccc2)oc2ccc(OCC(N)=O)cc12	inactive	
Cc1ccccc1CN1CCN(CC(=O)NCc2ccccn2)C1=O	inactive	
CC(C)(C)NC(=O)NC(=O)COC(=O)C1c2ccccc2Oc2ccccc21	inactive	
COc1ccc(N(CC(=O)NCc2ccc(F)cc2)C(=O)CCC(=O)Nc2nccs2)cc1	inactive	
CCOc1cc(NC(=O)Nc2ccccc2)c(OCC)cc1NC(=O)CC	inactive	
CCC(=O)N1CCCc2ccccc21	inactive	
CCOC(=O)c1c(-c2ccccc2)oc2ccc(OCC(=O)NN)cc12	inactive	
CCN(C(=O)COC(=O)CCOc1cccc(C)c1)c1c(N)n(Cc2ccccc2)c(=O)[nH]c1=O	inactive	
CC(C)c1ccc2c(c1)c(SC(C)(C)C)c(CC(C)(C)C(=O)O)n2Cc1ccc(Cl)cc1	8.28 µM (active)	
CCCCOC(=O)Cn1c(=N)n(CCN(CC)CC)c2ccccc21	inactive	
O=C(O)c1cccc2c1C(=O)N(C1CCCC1)C2	inactive	
O=C(Cn1nnc(-c2ccc3c(c2)OCO3)n1)NCc1ccco1	inactive	
Cc1ccc(CN2C(=O)CCC2C(=O)NCCCN2CCCCC2C)cc1 (stereo not drawn)	inactive	
CCOc1cc2c(cc1OCC)C(C(=O)O)C(c1ccc(OC)c(O)c1)N(C)C2=O (stereo not drawn)	inactive	
COc1ccc(C)cc1N(C(=O)Cn1nnc(-c2ccc(C)o2)n1)C(C(=O)NC1CCCC1)c1ccncc1 (stereo not drawn)	5.22 µM (active)	
Cc1cc2nc(-c3ccc(NC(=O)c4cccnc4)cc3)oc2cc1C	inactive	
CCOC(=O)CN1CCC(c2ccccc2)CC1	inactive	
CC(O)COc1ccccc1 (stereo not drawn)	inactive	
COc1ccc(CN2CCN(C(=O)c3cc(C4CC4)nn3-c3ccccc3)CC2)cc1F	8.28 µM (active)	

SMILES	Potency	activity change, negative = inhibition
Cc1nn(-c2ccccc2)c(C)c1NC(=O)COc1ccc(Cl)cc1Cl	inactive	
COc1ccc(-n2nc(C(=O)Nc3cc(OC)c(OC)c(OC)c3)c3ccccc3c2=O)c(OC)c1	inactive	
CCCn1c(N)c(C(=O)CSc2nc3ccccc3c(=O)n2-c2ccc(OC)cc2)c(=O)[nH]c1=O	inactive	
Cc1cc(NC(=O)COc2ccc(Cl)cc2Cl)n(CCC#N)n1	inactive	
COc1ccc(-n2c(C)cc(C(=O)CN3C(=O)NC4(CCc5ccccc54)C3=O)c2C)cc1 (stereo not drawn)	4.15 µM (active)	
CCOC(=O)c1ccc(NC(=O)c2nc[nH]c2C(=O)N[C@@H](CCCCNC(=O)OC(C)(C)C)C(=O)OC(C)(C)C)cc1	6.57 µM (active)	
CCC(=O)Nc1cccc(NC(=O)CSc2nnnn2C2CCCC2)c1	inactive	
Cc1c(C(=O)NCCN(C)C)oc2ccc(S(=O)(=O)N3CCCC3)cc12	inactive	
Cc1cc(NC(=O)CCC(=O)N(c2ccccc2)C(C(=O)NC2CCCC2)c2ccncc2)no1 (stereo not drawn)	inactive	
COc1ccc(CCN2C(=O)c3[nH]nc(-c4ccccc4O)c3C2c2ccc(C)cc2)cc1OC (stereo not drawn)	9.28 µM (active)	
CC1=CC(C)(C)Nc2ccc(OC(=O)C(Cc3ccccc3)N3C(=O)C4CCCCC4C3=O)cc21 (stereo not drawn)	13.1 µM (active)	
CC(C)[C@@H](C(=O)O)N(Cc1cccc(CN([C@H](C(=O)O)C(C)C)S(C)(=O)=O)c1)S(C)(=O)=O	inactive	
Cc1ccc(-c2nn(-c3ccccc3)cc2C(=O)NC2CCC(O)CC2)cc1 (stereo not drawn)	inactive	
CCCCc1nc2cc(C(=O)N3CCCCC3CCO)ccc2o1 (stereo not drawn)	inactive	
C=CCN1C=C2C(=O)C(C)(OC(=O)CCc3ccccc3)C(=O)C=C2C=C1c1ccc(C#N)cc1 (stereo not drawn)	11.7 µM (active)	
CCC(=O)Nc1cccc(NC(=O)c2cccnc2)c1	inactive	
COc1ccc2nc(/N=C(\N)NC(=O)Nc3ccccc3)nc(C)c2c1	1.85 µM (active)	
Cc1ccc(CN2CCN(Cc3cn(C)nc3-c3ccccc3)CC2CCO)o1 (stereo not drawn)	inactive	
COc1ccc(C2=NN(C(=O)CSc3nc(=O)n4ccc(C)cc4n3)C(c3ccc(C)cc3)C2)cc1 (stereo not drawn)	9.28 µM (active)	
COc1ccc(OCC(O)CN(C)C(=O)C(C)Oc2ccccc2)cc1 (stereo not drawn)	inactive	
O=S(=O)(Nc1cc(Cl)ccc1N1CCOCC1)c1ccccc1Cl	13.1 µM (active)	
COCCNc1ncnc2c1nc1n2CCCC1	inactive	
CCOc1ccc(NC(=O)c2cccc3c2C(=O)N(CC2CCCO2)C3)cc1 (stereo not drawn)	inactive	
COc1ccc(CNC(=O)C(NS(=O)(=O)c2cccc3nsnc23)C(C)C)cc1 (stereo not drawn)	inactive	
O=C(O)/C=C/c1ccc(OCCCF)cc1	inactive	
CC1Sc2ccc(S(=O)(=O)CCC(=O)NCc3ccccc3Cl)cc2NC1=O (stereo not drawn)	inactive	

SMILES	Potency	activity change, negative = inhibition
Cc1cccc(C(=O)Nc2nnc(S(=O)(=O)N3CCCCCC3)s2)c1	inactive	
COc1ccc(OC)c(NC(=O)CCN2CCC(C)CC2)c1	inactive	
CCN1C(=O)[C@H]2[C@@H](c3ccc(-c4ccc(F)cc4)cc3)N[C@@](Cc3ccccc3)(C(=O)OC)[C@H]2C1=O	4.65 µM (active)	
C#CCOCCOCCOCCNc1nc(N2CCN(C(=O)[C@H](C(C)C)n3cc(CCO)nn3)CC2)nc(N2CCN(C(=O)[C@H]([C@@H](C)CC)n3cc(CCCN=C(N)N)nn3)CC2)n1	inactive	
CN(C(=O)Cn1nnc(-c2ccc(F)cc2)n1)C1CCS(=O)(=O)C1 (stereo not drawn)	inactive	
CN(C)CCCNc1c2c(c(C#N)c3nc4ccccc4n13)CCC2	inactive	
CCOC(=O)C1CCN(C(=O)COC(=O)C2CCN(S(=O)(=O)c3ccc4c(c3)OCCO4)CC2)CC1	13.1 µM (active)	
O=C(c1ccncc1)N1CCN(S(=O)(=O)c2cccc([N+](=O)[O-])c2)CC1	inactive	
C#CCOCCOCCOCCNc1nc(N2CCN(C(=O)[C@H](CCC(=O)O)n3cc(C(N)CO)nn3)CC2)nc(N2CCN(C(=O)[C@H](CCCCN)n3cc(C(N)[C@H](C)CC)nn3)CC2)n1 (stereo partly drawn)	inactive	
NC(=O)COc1ccccc1C(=O)NC12CC3CC(CC(C3)C1)C2	inactive	
Cc1nnc2n1N=C(c1ccccc1)CS2		1.87% [at 0.00184 µM]
Cc1ccccc1CN1C[C@@H]2C[C@@H](c3cn(C)nc3-c3ccccc3)N3CCC[C@@]23C1=O	6.57 µM (active)	
O=C(Nc1cccc(NC(=O)c2ccc(Br)cc2)c1)c1ccccc1	inactive	
Cc1cccc(N2CCN(C(C)C(=O)N3CCc4ccccc43)CC2)c1C (stereo not drawn)	inactive	
CCOC(=O)c1cccc(NC(=O)CN2C(=O)C3CC=CCC3C2=O)c1 (stereo not drawn)	inactive	
Cc1cccc(NC(=O)c2cccc(C(=O)Nc3cccc(C)c3C)n2)c1C	inactive	
CCN(C(=O)COC(=O)c1sccc1C)c1c(N)n(Cc2ccccc2)c(=O)[nH]c1=O	inactive	
CCOc1ccccc1C(=O)NCCCn1ccnc1	inactive	
COC(=O)c1c(C)[nH]c(C(=O)NCCc2ccc(S(N)(=O)=O)cc2)c1C	inactive	
COc1ccc(C(=O)NC2CC2)cc1OC1CCN(C/C=C/c2ccccc2)CC1	inactive	
CCc1nc2ccc(C(=O)N3CCN(c4cccc(Cl)c4)CC3)cc2nc1CC	inactive	
CC(=O)c1ccc(NC(=O)Cn2c(=O)oc3ccccc32)cc1	inactive	
Cc1ccc2nc(SCC(=O)NC3CCCC3)[nH]c2c1	inactive	
CC(=O)NC(Cc1c[nH]c2ccccc12)C(=O)NCCc1ccccc1 (stereo not drawn)	inactive	
CCCCC(=O)Nc1ccc2c(c1)OCCO2	inactive	
